Assay results: the supplement of paper PMC3334620
In all, about 33,000 sequences were measured (“E-score (-0.5 to 0.5)”: median about -0.035, highest 2% from about 0.35 on). Many of the other results were omitted from the sample, so the highest values are more common in it than they were.

Each sequence was assayed against T1, Pdr3 (UniProt P33200) (assay: PBM E-score (8-mer binding enrichment) (E-score (-0.5 to 0.5)); higher = stronger / more preferred TF binding). Conditions: protein concentration: 200 nM; construct: GST-full length.
T1 sequence: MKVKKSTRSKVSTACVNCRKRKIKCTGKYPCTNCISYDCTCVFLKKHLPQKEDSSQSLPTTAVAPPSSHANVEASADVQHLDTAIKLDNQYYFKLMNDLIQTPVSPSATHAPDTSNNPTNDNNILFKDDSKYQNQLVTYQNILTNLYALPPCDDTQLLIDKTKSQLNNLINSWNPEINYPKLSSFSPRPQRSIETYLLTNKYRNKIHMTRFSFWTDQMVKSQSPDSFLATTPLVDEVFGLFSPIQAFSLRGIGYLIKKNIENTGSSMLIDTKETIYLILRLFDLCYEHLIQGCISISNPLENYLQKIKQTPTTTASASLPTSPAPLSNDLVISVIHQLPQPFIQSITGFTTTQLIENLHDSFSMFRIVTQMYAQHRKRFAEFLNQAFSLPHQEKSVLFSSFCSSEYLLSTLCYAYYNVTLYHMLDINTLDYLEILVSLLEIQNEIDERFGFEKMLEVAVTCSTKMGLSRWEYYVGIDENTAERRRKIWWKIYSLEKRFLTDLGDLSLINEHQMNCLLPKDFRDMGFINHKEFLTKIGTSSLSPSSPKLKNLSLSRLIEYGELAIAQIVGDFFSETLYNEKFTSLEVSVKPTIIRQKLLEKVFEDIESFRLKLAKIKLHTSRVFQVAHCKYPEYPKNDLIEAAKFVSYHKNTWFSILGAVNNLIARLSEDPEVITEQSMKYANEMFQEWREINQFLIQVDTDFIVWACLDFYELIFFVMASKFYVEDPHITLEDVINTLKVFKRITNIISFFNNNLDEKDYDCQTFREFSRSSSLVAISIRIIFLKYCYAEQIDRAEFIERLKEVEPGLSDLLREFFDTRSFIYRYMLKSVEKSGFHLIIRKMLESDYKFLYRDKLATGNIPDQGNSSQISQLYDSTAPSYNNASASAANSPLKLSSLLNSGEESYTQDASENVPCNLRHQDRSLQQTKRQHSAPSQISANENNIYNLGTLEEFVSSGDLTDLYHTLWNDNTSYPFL
How it was run: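 The E-score, a modified Wilcoxon-Mann-Whitney statistic, was computed by the Universal PBM Analysis Suite for every ungapped eight-base word pooled with its reverse complement. Scans behind it were normalised with masliner after bound GST-tagged yeast transcription factors were detected with fluorescent anti-GST. The proteins, at about 100-200 nM, had been applied to universal all-10-mer Agilent arrays made double-stranded by primer extension.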

Sequence	PBM E-score
CAACGGAG	0.307
ACGCCCGG	0.311
GTTGATCA	0.0338
GAGAAAAA	0.176
GCCCCGGA	0.41
CACACGGA	0.304
CGTCGTAA	-0.0777
CGCCCGCG	0.314
GGAACTAA	0.296
AGGCGGCG	0.0493
CCGGGGCC	0.367
CCCAGATC	-0.145
AGTACTGG	-0.222
CGAACTTA	0.0051
ACACAAGC	0.0653
CAGCCCGC	0.00736
ATCGCGGC	0.213
CCGGAACC	0.476
ATAATACA	0.212
ACTGTAGC	-0.197
CGTGGAAG	0.208
GTGCAAAA	-0.168
GAACGGCA	0.256
ATCCGGGA	0.313
GGCCAAGA	-0.176
ATCCCCGA	0.303

Sequence	PBM E-score
ACAACGGT	-0.0457
AATTCGGC	0.173
GATGCGCA	0.0246
CCCTGACA	-0.222
CGTTCCTC	0.194
ACGCGCAC	-0.111
ATGCGAAG	-0.0662
CCGGTCCA	0.0798
CCCGCCAC	0.254
CTTTCCCA	0.0901
TTCAGAAA	-0.195
CTCACGGA	0.325
CATCGGAC	0.143
GATCCGCA	0.319
AGAATACT	-0.121
ACGGTGCC	0.0198
CCCAAACA	-0.0368
CGGGATCC	0.417
GAAACGGC	0.202
CGGAACGC	0.466
GTTCCTCA	0.0277
CCACAGCG	-0.0122
ACCCCGTA	0.006
AAGGAAGC	-0.0529
AATCCGCA	0.246
CCGAAGCC	0.245

Sequence	PBM E-score
TACCCGAA	0.198
TCCCGGAA	0.463
AGATTCCT	-0.088
TAGCATGA	-0.224
TAGTCATA	-0.247
GAACGGAA	0.469
CTCGCTGC	0.00281
GGGAGATA	0.0536
GTGGAATA	0.122
ACCGGAAA	0.405
AATTTCCG	0.442
AACGGACC	0.303
AGGCGTAC	-0.182
CAGATCTA	-0.337
AACCGGAA	0.435
GGGGTCCA	-0.138
GTTCCGAA	0.471
CCGGAGAC	0.37
CGCGAAAA	0.096
AGTTCTAA	0.00941
AGAGCTCG	0.0679
ACTCCGGA	0.456
CCAGCCTA	-0.182
CCCAACTC	0.16
ACTCCTGG	-0.134
CGGTGCCA	-0.115

Sequence	PBM E-score
AGCACTTA	-0.102
CCGAGCAC	0.122
ACTTTGAA	-0.202
CCTCCCGA	0.103
CCTAGTGC	-0.0662
AACTCCGG	0.416
AGAGCGGA	0.229
AAGATTGA	-0.131
CTCGGAAC	0.474
ACGGAAAC	0.452
CCATACCC	0.0565
ATGACGGC	0.141
TTAGCGAA	0.0125
GGACGGAA	0.429
ACTCCGTG	0.282
CGTCGGAC	0.252
ATAAGCTC	0.042
CACTCCGG	0.351
TGCGCCAA	0.053
TCGGGTAA	0.0953
CGAATCCA	0.0811
GATCGGGA	0.171
ACGGATAA	0.375
GCGGCCGA	0.222
CGCGGGGA	0.393
CGCGCGCG	0.372

Sequence	PBM E-score
ATCCAAAA	-0.00928
GCCGACGC	0.178
CGTGCTAG	-0.276
AGGGTGTG	-0.0975
AACGGTCA	0.146
AGCTCCGA	0.239
GGTCGACC	0.38
CCTCCGGC	0.32
AATATTCA	0.0722
GTCGGACA	0.218
AACTCGCT	0.0814
ACCCGGAT	0.31
CGCTCCAA	-0.0785
GGTGCGCA	0.191
ACCCCGGT	0.186
ATGCGGTC	0.21
GCCGGGAA	0.304
CGCGGAGA	0.415
CCCGGAAC	0.467
GCCGCGGC	0.484
CACCGTCA	0.00596
ACCAAAAG	-0.176
GGGAACGA	0.0381
CGCGGTCC	0.384
ATTGCACC	-0.0754
CCTTCCTA	-0.401

Sequence	PBM E-score
GATCCCGC	0.371
GACCGGGA	0.304
ATGAAGGG	-0.171
GGTCCGGA	0.413
ATGTCGAC	0.0706
ATTCGGTC	0.0502
GACGGATA	0.251
ATAAATAC	0.176
TACCCGGA	0.381
ACGGATAC	0.368
AGCGAAGG	-0.0572
CCCGCCCC	0.357
AGGATCCC	0.152
CTAGGACA	-0.0782
CAGCTTAC	-0.193
TGACGGCA	0.135
AACTGGCA	-0.0302
GAGGATCC	0.235
CCCCGGCC	0.0967
GACGGACC	0.33
CTAGGAAC	-0.0409
ACTCCGCG	0.397
AGGGAACT	0.0568
CCGGTTCA	0.104
CCGGAGCC	0.403
AGCCGGGA	0.3

Sequence	PBM E-score
CGGAAGTA	0.393
CCACGGGA	0.325
AAATCCGC	0.196
AACGGGAT	0.364
CCGGAGCA	0.401
ACACCGGT	0.14
CAGAACGC	0.0429
CAGGCCAC	0.00119
ACCACAGG	-0.238
ATCCCGAT	0.302
AGCCGGCT	0.315
ATACAGAG	-0.223
ATACTCCC	0.127
CACGGATC	0.395
CGCGGCTC	0.344
AATCCCCG	0.296
CGCCGGAG	0.299
TCCCCGGA	0.411
ATCACCCC	0.0523
CAGGGATA	-0.193
